# Results: PubChem BioAssay
# Activity calls are given as the source filed them.
# Experiments:
# [1] = optical density shifts of acrAB sulA E. coli – strain DRC41, OD650, 48 h, E. coli filamentation inducer project, primary screen (AID 1152); conditions: higher = more signal, called active from +8 up or from −8 down;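 further: E. coli MC1000 strain DRC41 lacking acrAB efflux pump and sulA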
# [2] = probe aLefty1 binding on compound microarray – biochemical, small-molecule microarray, 635/667 nm fluorescence, primary screen (AID 1153); conditions: higher = more signal;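 further: score merges spot fluorescence with signal-to-noise ratio from the scanned slide images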
# [3] = plasmodial surface anion channel blockers, osmotic lysis – cell-based, P. falciparum Indochina, OD700, 1 h, primary screen (AID 1154); conditions: P. falciparum Indochina infected RBC osmotic lysis, higher = more signal, called active from +8 up or from −8 down
# [4] = plasmodial surface anion channel blockers, osmotic lysis – cell-based, P. falciparum Indochina, OD700, 2 h, primary screen (AID 1155);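 further: lysis reports solute entry through the parasite surface anion channel PSAC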; conditions: P. falciparum Indochina infected erythrocytes, higher = more signal, called active from +8 up or from −8 down
# [5] = changes in parasitized red cell lysis, either direction – P. falciparum Indochina, OD700, 3 h, PSAC antagonist project, primary screen (AID 1156); conditions: P. falciparum-infected erythrocytes, osmotic lysis, higher = more signal, called active from +8 up or from −8 down
# [6] = plasmodial surface anion channel blockers, osmotic lysis – cell-based, P. falciparum Indochina, OD700, 18 h, primary screen (AID 1157); conditions: P. falciparum Indochina infected erythrocytes, osmotic lysis OD700, 18 h; higher = more signal, called active from +8 up or from −8 down
# [7] = S6 kinase pathway phospho-S6 level changes – cell-based, A549, cytoblot, luminescence, serum-stimulated, primary screen (AID 1158); conditions: 5 h, higher = more signal;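 further: serum-stimulated A549 lung adenocarcinoma cells; signal is phosphorylated S6 detected by cytoblot immunostaining with HRP secondary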
# [8] = molecular target: NADPH oxidase 2 (Homo sapiens) (UniProt P04839); assay: compounds shifting NOX2 Amplex Red fluorescence – cell-based, HEK293-NOX2, PMA-stimulated, NOX inhibitor project, primary screen (AID 1159); conditions: 45 min, higher = more signal, called active from +8 up or from −8 down; further: test concentration not given here
# Chain of NADPH oxidase 2 (Homo sapiens) (P04839 whole entry, looked up): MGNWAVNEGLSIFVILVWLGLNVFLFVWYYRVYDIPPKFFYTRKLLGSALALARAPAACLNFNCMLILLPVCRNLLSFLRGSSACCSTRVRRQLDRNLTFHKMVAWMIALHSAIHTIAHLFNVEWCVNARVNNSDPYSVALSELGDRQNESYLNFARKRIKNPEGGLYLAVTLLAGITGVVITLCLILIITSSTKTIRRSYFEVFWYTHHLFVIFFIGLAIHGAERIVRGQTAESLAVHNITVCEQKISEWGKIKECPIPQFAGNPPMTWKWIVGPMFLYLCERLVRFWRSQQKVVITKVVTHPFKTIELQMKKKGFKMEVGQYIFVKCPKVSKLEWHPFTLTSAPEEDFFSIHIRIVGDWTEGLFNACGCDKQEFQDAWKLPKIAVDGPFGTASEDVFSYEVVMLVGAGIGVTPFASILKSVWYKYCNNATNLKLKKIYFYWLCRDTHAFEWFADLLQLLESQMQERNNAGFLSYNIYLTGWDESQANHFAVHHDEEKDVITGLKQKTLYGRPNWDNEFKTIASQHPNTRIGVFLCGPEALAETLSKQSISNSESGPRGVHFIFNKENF
# [9] = molecular target: NADPH oxidase 4 (Homo sapiens) (UniProt Q9NPH5); assay: compounds shifting NOX4 Amplex Red fluorescence – cell-based, HEK293-NOX4, tetracycline-induced, NOX inhibitor project, primary screen (AID 1160); conditions: HEK293-NOX4, Amplex Red H2O2 fluorescence, 45 min; higher = more signal, called active from +8 up or from −8 down
# Chain of NADPH oxidase 4 (Homo sapiens) (Q9NPH5 whole entry, looked up): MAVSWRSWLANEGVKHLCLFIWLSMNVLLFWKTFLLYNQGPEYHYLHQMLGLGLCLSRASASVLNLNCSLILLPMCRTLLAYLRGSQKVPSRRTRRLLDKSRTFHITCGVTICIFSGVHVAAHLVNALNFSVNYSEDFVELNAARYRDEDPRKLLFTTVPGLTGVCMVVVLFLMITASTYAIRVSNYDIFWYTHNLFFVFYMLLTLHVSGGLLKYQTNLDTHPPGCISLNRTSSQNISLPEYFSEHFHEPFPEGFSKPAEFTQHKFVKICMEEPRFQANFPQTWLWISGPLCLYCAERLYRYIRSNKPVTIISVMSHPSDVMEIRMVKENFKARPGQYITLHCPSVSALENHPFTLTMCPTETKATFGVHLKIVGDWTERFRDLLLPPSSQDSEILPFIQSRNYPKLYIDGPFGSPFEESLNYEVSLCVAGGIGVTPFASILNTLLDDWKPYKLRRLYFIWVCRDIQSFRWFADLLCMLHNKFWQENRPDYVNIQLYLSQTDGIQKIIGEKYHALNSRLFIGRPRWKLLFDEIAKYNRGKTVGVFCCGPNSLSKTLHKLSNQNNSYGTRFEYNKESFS
# [10] = molecular target: NADPH oxidase 5 (Homo sapiens) (UniProt Q96PH1); assay: compounds shifting NOX5 Amplex Red fluorescence – cell-based, HEK293-NOX5, NOX inhibitor project, primary screen (AID 1161); conditions: HEK293-NOX5, ionomycin, 45 min, higher = more signal
# Chain of NADPH oxidase 5 (Homo sapiens) (Q96PH1 whole entry, looked up): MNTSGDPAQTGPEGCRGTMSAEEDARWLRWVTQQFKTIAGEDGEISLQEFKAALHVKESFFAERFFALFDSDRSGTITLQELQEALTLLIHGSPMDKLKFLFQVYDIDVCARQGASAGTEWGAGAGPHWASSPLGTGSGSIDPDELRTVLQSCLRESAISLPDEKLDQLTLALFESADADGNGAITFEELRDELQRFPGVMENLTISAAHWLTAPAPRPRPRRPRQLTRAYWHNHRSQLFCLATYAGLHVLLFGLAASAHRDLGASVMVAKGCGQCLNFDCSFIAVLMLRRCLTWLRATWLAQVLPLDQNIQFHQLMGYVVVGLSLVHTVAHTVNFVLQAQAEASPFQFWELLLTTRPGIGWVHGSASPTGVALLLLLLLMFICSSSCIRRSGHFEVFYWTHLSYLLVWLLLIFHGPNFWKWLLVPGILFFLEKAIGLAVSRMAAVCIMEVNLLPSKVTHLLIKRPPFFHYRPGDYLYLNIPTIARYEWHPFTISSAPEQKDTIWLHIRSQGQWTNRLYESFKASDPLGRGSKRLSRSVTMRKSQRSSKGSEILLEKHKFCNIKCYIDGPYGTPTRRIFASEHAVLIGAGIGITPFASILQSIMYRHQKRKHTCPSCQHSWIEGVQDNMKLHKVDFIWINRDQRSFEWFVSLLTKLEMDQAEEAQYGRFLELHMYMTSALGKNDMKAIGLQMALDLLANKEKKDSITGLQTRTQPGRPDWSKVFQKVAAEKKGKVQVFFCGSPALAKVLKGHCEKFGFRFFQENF
# [11] = compound effects on lung adenocarcinoma cell viability – A549, calcein-AM fluorescence, 48 h, basal, profiling panel (AID 1162); conditions: higher = more signal; further: test concentration not given here
# [12] = compound effects on differentiated 3T3-L1 adipocyte viability – cell-based, 3T3-L1 adipocytes, calcein-AM fluorescence, 48 h, basal, profiling panel (AID 1163); conditions: 3T3-L1 adipocytes viability, higher = more signal; further: test concentration not given here
# [13] = compound effects on hepatocellular carcinoma cell viability – HepG2, calcein-AM fluorescence, 48 h, basal, profiling panel (AID 1164); conditions: higher = more signal; further: test concentration not given here
# [14] = compound effects on multiple myeloma cell viability – MM1S, calcein-AM fluorescence, 48 h, basal, profiling panel (AID 1165); conditions: higher = more signal; further: test concentration not given here
# [15] = calcein-AM signal in unstimulated myeloma cells – cell-based, calcein-AM fluorescence, 48 h, PK04 Diversity Set, profiling panel (AID 1166); conditions: RPMI8226 myeloma viability, higher = more signal;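 further: cells grown under basal conditions without added stimulus; test concentration not given here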
# [16] = JC-1 mitochondrial signal, unstimulated HepG2 cells – cell-based, JC-1 fluorescence, 24 h, 100 nL compound, profiling panel (AID 1167); conditions: HepG2 mitochondrial potential, higher = more signal; further: test concentration not given here
# [17] = JC-1 mitochondrial signal, unstimulated adipocytes – cell-based, JC-1 fluorescence, 3T3-L1 adipocytes, 24 h, 100 nL compound, profiling panel (AID 1168); conditions: JC-1 mitochondrial fluorescence, higher = more signal, called active from +8 up or from −8 down; further: test concentration not given here
# [18] = JC-1 mitochondrial signal, unstimulated myeloma cells – cell-based, JC-1 fluorescence, RPMI8226, 24 h, 100 nL compound, profiling panel (AID 1169); conditions: JC-1 mitochondrial potential fluorescence, higher = more signal; further: test concentration not given here
# [19] = JC-1 mitochondrial signal, unstimulated MM1S myeloma – cell-based, JC-1 fluorescence, 24 h, 100 nL compound, profiling panel (AID 1170); conditions: MM1S mitochondrial potential, higher = more signal; further: test concentration not given here
# [20] = resazurin metabolic signal in A549 cells – cell-based, resazurin fluorescence, 24 h, PK04 Diversity Set, profiling panel (AID 1171); conditions: A549 viability, higher = more signal, called active from +8 up or from −8 down; further: test concentration not given here
SMILES,z-score [1],composite z-score [2],z-score [3],z-score [4],z-score [5],z-score [6],z-score [7],z-score [8],z-score [9],z-score [10],z-score [11],z-score [12],z-score [13],z-score [14],z-score [15],z-score [16],z-score [17],z-score [18],z-score [19],z-score [20]
C=CC[C@]1(C(=O)N2CCOCC2)N=C(c2ccc(OCCCO)cc2)O[C@H]1c1ccccc1N=[N+]=[N-],0.65 (inactive),0.448,33.6 (active),29.5 (active),3.29 (inactive),7.61 (inactive),2.04,-1.82 (inactive),0.451 (inactive),-2.56,0.0797,0.816,-0.0586,-0.094,-1.8,1.23,1.17 (inactive),-0.733,-1.44,-0.441 (inactive)
O=C1C2C=CC(C(O)c3c(F)cccc3Cl)N(Nc3ccccc3F)C2C(=O)N1c1ccccc1 (stereo not given),-0.775 (inactive),0.19,6.75 (inactive),1.57 (inactive),0.303 (inactive),1.1 (inactive),-0.514,-1.43 (inactive),-4.43 (inactive),-2.84,-0.505,-1.08,-0.257,0.278,-0.0072,-1.03,-0.217 (inactive),-0.277,-0.298,-0.103 (inactive)
CCCCN1CC=CC23O[C@@H]4C=CCCOC(=O)C4[C@H]2C(=O)N(CCCCCO)[C@@H]3C1=O (stereo not given in full),0.4 (inactive),-0.363,1.47 (inactive),0.48 (inactive),2.26 (inactive),0.331 (inactive),-0.0028,1.28 (inactive),0.0393 (inactive),1.46,0.761,0.159,0.858,1.83,0.916,0.84,0.615 (inactive),0.117,-0.832,-0.318 (inactive)
CCOC(=O)C1=CC[C@H]2C(=O)N(c3ccccc3)C(=O)[C@@H]12,-1.58 (inactive),0.0027,0.399 (inactive),0.772 (inactive),0.692 (inactive),0.339 (inactive),-0.743,-0.234 (inactive),-2.03 (inactive),-2.36,-0.538,-0.405,0.229,-0.472,0.217,-1.8,-1.28 (inactive),-0.00668,0.371,0.396 (inactive)
CN1C(=O)C2C=CC(C(O)c3ccc(F)cc3)N(N(c3ccccc3)c3ccccc3)C2C1=O (stereo not given),-1.46 (inactive),-0.483,0.362 (inactive),1.27 (inactive),0.39 (inactive),1.17 (inactive),-1.16,-0.948 (inactive),-1.82 (inactive),-1.39,-0.631,-2.01,0.153,0.0431,-0.462,-1.03,-0.802 (inactive),0.399,-1.03,-0.867 (inactive)
CC1CC/C=C\[C@H]2OC34C=CCN(Cn5nnc6ccccc65)C(=O)[C@H]3N(CCCCCO)C(=O)[C@@H]4C2C(=O)O1 (stereo not given in full),0.996 (inactive),-0.624,0.586 (inactive),0.253 (inactive),0.193 (inactive),0.626 (inactive),0.0478,0.664 (inactive),0.341 (inactive),1.68,-0.306,0.393,-0.841,1.4,-0.0074,0.944,0.516 (inactive),0.727,-0.124,0.411 (inactive)
O=C1NC(=O)C2C1C=CC(C(O)c1ccc(I)cc1)N2Nc1ccc(Cl)cc1Cl (stereo not given),-0.971 (inactive),0.618,5.17 (inactive),0.872 (inactive),-1.72 (inactive),-1.16 (inactive),1.22,-0.204 (inactive),-4.36 (inactive),-0.634,-0.519,0.53,-0.363,-3.83,-4.06,-2.51,-1.25 (inactive),-0.984,-1.09,-1.59 (inactive)
COCCCNC(=O)[C@@H]1c2ccccc2C(=O)N(Cc2ccccc2)[C@H]1c1ccc(CO)cc1,-0.134 (inactive),0.603,0.481 (inactive),-0.307 (inactive),0.239 (inactive),0.129 (inactive),-0.0034,-0.694 (inactive),0.572 (inactive),-2.19,0.273,0.803,0.601,0.239,0.437,1.1,-0.0918 (inactive),0.163,0.282,0.45 (inactive)
CC(c1ccccc1)C(O)C1C=CC2C(=O)N(c3ccccc3)C(=O)C2N1Nc1ccccc1 (stereo not given),-1.08 (inactive),1.05,4.6 (inactive),0.386 (inactive),2.47 (inactive),-1.35 (inactive),1.95,-3.18 (inactive),-4.79 (inactive),-5.54,-0.477,0.618,-0.645,-0.476,-0.823,-2.36,-0.266 (inactive),-0.814,-0.547,-1.15 (inactive)
COCCOC(=O)N1C(=O)[C@@]2(c3cc(C#CCCO)ccc31)[C@H](c1ccc(O)cc1)N1[C@H](c3ccccc3)[C@H](c3ccccc3)OC(=O)[C@H]1[C@@H]2C(=O)N1CCN(c2ncccn2)CC1,0.209 (inactive),1.97,1.65 (inactive),0.0986 (inactive),0.599 (inactive),0.235 (inactive),0.078,1.11 (inactive),0.682 (inactive),1.85,-0.858,-0.721,-0.753,-0.0852,0.248,0.0243,-1.45 (inactive),-0.139,-0.611,0.838 (inactive)
O=C(CS)NCCCCCNC(=O)[C@H]1C[C@H]2C(=O)NCC(=O)N2[C@H]1c1cccc(OCCO)c1,1.43 (inactive),-0.142,0.0198 (inactive),-0.851 (inactive),-4 (inactive),-2.1 (inactive),-0.61,0.448 (inactive),1.08 (inactive),0.664,0.54,0.0451,-0.203,0.304,0.111,-0.342,-0.0834 (inactive),0.127,0.112,0.768 (inactive)
COCCCNC(=O)[C@@H]1c2ccccc2C(=O)N(Cc2ccccc2OC)[C@H]1c1ccc(CO)cc1,0.876 (inactive),0.278,1.54 (inactive),-0.0902 (inactive),0.591 (inactive),-0.631 (inactive),2.45,-1.79 (inactive),-3.52 (inactive),-5.09,-0.0798,1.02,-0.429,0.528,-0.447,1.59,-0.588 (inactive),-0.171,-0.391,1.71 (inactive)
COCCOC(=O)N1C(=O)[C@@]2(c3cc(C#CC4(O)CCCCCC4)ccc31)[C@H](C(=O)Nc1nc3ccccc3s1)[C@H]1C(=O)O[C@H](c3ccccc3)[C@H](c3ccccc3)N1[C@@H]2c1ccccc1OCCO,0.736 (inactive),0.282,2.48 (inactive),1.81 (inactive),0.895 (inactive),0.948 (inactive),0.476,1.85 (inactive),0.572 (inactive),0.908,1.29,1.14,-0.333,-2.18,-3.42,-3.05,1.47 (inactive),-0.866,-0.876,-0.511 (inactive)
CCCC(=O)N(CCc1c[nH]c2ccccc12)[C@@H]1CC(C(=O)NCCO)=C[C@H](Oc2c(I)cc(CO)cc2OC)[C@H]1O,1.57 (inactive),-0.275,13.2 (active),1.47 (inactive),2.04 (inactive),0.501 (inactive),0.968,-0.674 (inactive),1.07 (inactive),1.16,0.0593,-0.0939,0.0635,0.704,0.0598,0.149,-0.937 (inactive),-0.178,-1.49,-0.558 (inactive)
C=CCOC(=O)[C@H]1[C@@H]2C(=O)O[C@@H](c3ccccc3)[C@@H](c3ccccc3)N2[C@@H](c2ccc(OCCOC(=O)[C@H]3C[C@H]4C(=O)N[C@@H](CCCCN(C)C)C(=O)N4[C@H]3c3cccc(OCCO)c3)cc2)[C@]12C(=O)Nc1ccc(I)cc12,-1.61 (inactive),-0.156,-1.87 (inactive),0.381 (inactive),-0.0437 (inactive),0.375 (inactive),-0.529,2.18 (inactive),1.01 (inactive),1.06,-0.226,-0.512,1.22,-2.14,-1.82,-1.92,-1.13 (inactive),-0.157,-0.465,0.477 (inactive)
O=C1O[C@@H](c2ccccc2)[C@@H](c2ccccc2)N2[C@@H](c3ccccc3OCCO)[C@]3(C(=O)Nc4ccc(C#CC5(O)CCCCCC5)cc43)[C@@H](C(=O)N3CCN(c4ncccn4)CC3)[C@H]12,0.691 (inactive),-0.0141,1.89 (inactive),1.66 (inactive),2.21 (inactive),1.18 (inactive),-0.451,0.814 (inactive),0.343 (inactive),1.93,-0.643,1.46,0.11,-1.22,-2.29,-0.457,0.821 (inactive),-1.04,-0.796,-0.697 (inactive)
CC(=O)NCCCC[C@@H]1NC(=O)[C@H]2C[C@@H](C(=O)NCCCCCNC(=O)CS)[C@@H](c3ccc(O)cc3)N2C1=O,-0.0078 (inactive),-0.12,1.94 (inactive),0.811 (inactive),-0.952 (inactive),0.425 (inactive),-0.591,0.772 (inactive),-2.06 (inactive),-0.294,0.489,0.102,0.0041,-1.41,0.102,0.231,-0.729 (inactive),0.698,0.612,-0.187 (inactive)
C=CCN(Cc1ccccc1)C(=O)C(c1cccs1)N(C(=O)/C=C\C(=O)O)c1ccc(CCOCCO)cc1 (stereo not given),1.61 (inactive),-0.0538,1.51 (inactive),-0.707 (inactive),0.189 (inactive),-1.04 (inactive),1.77,-0.108 (inactive),-0.821 (inactive),-0.58,0.631,0.007,0.97,1.82,0.526,0.427,0.319 (inactive),0.697,-1.06,-0.52 (inactive)
